Compound activity as filed in PubChem BioAssay.
Rows were chosen to be rich in hits. Some 10% of all compounds tested hit in one or more screens of this group.
RORgamma inh – qHTS for inhibitors of ROR gamma transcriptional activity | Nuclear receptor ROR-gamma (Mus musculus), P51450 | Drosophila S2 Gal4-RORgamma UAS-luciferase reporter, 20 h | AID 2551, 2010 | hit rate 5.4% among 310,000 | Potency, µM (series often up to 53.6 µM), without a hit: top-dose activity change, negative = inhibition, usual class: inhibitors; also: % is scaled to controls: 0 for no effect and ±100 for the full control effect; nearly all actives have a fitted effect of over 60% in size
Target sequence (P51450 whole entry, looked up, the tested form may be a part): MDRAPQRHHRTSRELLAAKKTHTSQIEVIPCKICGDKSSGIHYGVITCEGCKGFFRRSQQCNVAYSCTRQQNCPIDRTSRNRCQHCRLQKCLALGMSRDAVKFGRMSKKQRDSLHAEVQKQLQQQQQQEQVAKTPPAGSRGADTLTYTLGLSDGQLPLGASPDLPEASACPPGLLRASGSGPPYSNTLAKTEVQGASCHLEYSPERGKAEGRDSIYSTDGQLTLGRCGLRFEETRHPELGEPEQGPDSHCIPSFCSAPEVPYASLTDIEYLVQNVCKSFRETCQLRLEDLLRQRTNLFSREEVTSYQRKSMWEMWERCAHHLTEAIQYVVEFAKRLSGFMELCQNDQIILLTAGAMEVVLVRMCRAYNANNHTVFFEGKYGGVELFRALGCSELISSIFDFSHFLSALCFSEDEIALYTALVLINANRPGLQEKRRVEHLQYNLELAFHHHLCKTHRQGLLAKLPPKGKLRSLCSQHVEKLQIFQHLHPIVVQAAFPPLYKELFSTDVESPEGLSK
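A Gal4/UAS one-hybrid system in insect cells: metallothionein-promoter Gal4–ROR gamma fusion plus Photinus luciferase reporter. Copper sulfate 700 uM final, 20 hr ambient incubation, luminescent detection after 10 min with reagent.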
SW480 rerep – A quantitative high throughput screen for small molecules that induce DNA re-replication in SW480 colon adenocarcinoma cells. SW480 DNA re-replication, Hoechst DNA content imaging, 48 h. Potency, µM (series often up to 46.1 µM), for inactives: top-dose re-replication activation, usual class: activators. hit rate 1.8% among 340,000. AID 624297, 2012; also: % of control where 0% means no effect; nearly all actives have a fitted effect of over 55% in size
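250 cells/well; 23 nL cpd via pin tool; 48 hr, 37 C, 5% CO2; Hoechst 40 min; imager read of total nuclear intensity, ex 405/em 500-530 nm.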
VP16 counter – VP16 counterscreen qHTS for inhibitors of ROR gamma transcriptional activity; Drosophila S2 Gal4-VP16 UAS-luciferase, luminescence, 20 h; Potency, µM (highest dose often 53.6 µM), for inactives: top-dose activity, negative = inhibition, hits mostly inhibitors; hit rate 3.5% among 310,000;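 also: Gal4-VP16 expression switched on by copper sulfate through the metallothionein promoter; % is scaled to controls: 0 for no effect and ±100 for the full control effect; nearly all actives have a fitted effect of over 50% in size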
ELG1 repair inh – qHTS screen for small molecules that inhibit ELG1-dependent DNA repair in human embryonic kidney (HEK293T) cells expressing luciferase-tagged ELG1. HEK293T ELG1-luciferase reporter, luminescence, 16 h; DNA damage induced by 5-fluorouridine. Potency, µM (titrated, usually from 46.1 µM), for the others: top-dose activity change, negative = inhibition, most hits filed as inhibitors. hit rate 2.3% among 330,000. AID 504467, 2011; also: % is scaled to controls: 0 for no effect and ±100 for the full control effect; nearly all actives have a fitted effect of over 55% in size
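Step one: seed 2,000 cells per well. Step two: pin-transfer compound or DMSO alongside 5-fluorouridine. Step three: incubate 16 hr, 37 °C, 5% CO2. Step four: add ONE-Glo, wait 30 min, read luminescence.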
MCF10A rerep – A quantitative high throughput screen for small molecules that induce DNA re-replication in MCF 10a normal breast cells; MCF 10A DNA re-replication, Hoechst nuclear intensity, 48 h; Potency, µM (top dose mostly 46.1 µM), without a hit: at the top dose activity, positive = re-replication, usual class: activators; hit rate 2.9% among 350,000; also: % of control where 0% means no effect; nearly all actives have a fitted effect of over 50% in size
Numbers without * were called inactive; [ ] = remark or other dose. Calls follow the shape of the dose curve; as a rule, active = well fitted curve in the direction sought with a large enough effect; inconclusive = small, poorly fitted or top-dose-only effect, or another doubt; inactive = no such curve, though single readings can be large; an effect the other way counts as inactive or inconclusive. Potency is read from the fitted curve at half-maximal effect.

What do the screens show for `O=c1cccccc1NCc1ccccc1`?
RORgamma inh: 1.6%; SW480 rerep: -27.7%; VP16 counter: inconclusive; ELG1 repair inh: 0.0%; MCF10A rerep: 1.5%

Results for COc1ccc(C(=O)OCCc2ccc(O)cc2)cc1 ?
RORgamma inh: 7.08µM*; SW480 rerep: -2.8%; VP16 counter: 12.6µM*; ELG1 repair inh: inconclusive; MCF10A rerep: 11.0%

Results for O=C(CSc1nc2[nH]c(=O)cc(O)c2s1)Nc1nncs1 ?
SW480 rerep: 9.4%; MCF10A rerep: -3.7%

How did COc1ccccc1Nc1c2ccccc2nc2ccccc12 do in these assays?
RORgamma inh: 0.4%; SW480 rerep: inconclusive; VP16 counter: inconclusive; ELG1 repair inh: inconclusive; MCF10A rerep: inconclusive

Results for Fc1ccc(NC(=S)Nc2ccc(Cl)cc2)cc1 ?
RORgamma inh: inconclusive; SW480 rerep: 0.0%; VP16 counter: -3.7%; ELG1 repair inh: inconclusive; MCF10A rerep: 4.5%

How did CCN(CCS(=O)(=O)c1ccc(Br)cc1)Cc1nc2ccccc2c(=O)[nH]1 do in these assays?
SW480 rerep: -12.0%; ELG1 repair inh: inconclusive; MCF10A rerep: 33.6%

What do the screens show for `CC1=NN(C(=O)Cn2ccc([N+](=O)[O-])n2)C(O)(C(F)(F)F)C1` (stereo unspecified)?
RORgamma inh: inconclusive; SW480 rerep: -190.5%; VP16 counter: inconclusive; ELG1 repair inh: -7.0%; MCF10A rerep: 9.3%

What do the screens show for `Cc1ccc(C)c(NC(=O)NCc2ccccn2)c1`?
RORgamma inh: 20.1%; SW480 rerep: 2.2%; VP16 counter: -20.9%; ELG1 repair inh: 6.6%; MCF10A rerep: -2.1%

What do the screens show for `c1ccc2sc(Nc3nc4cc5c(cc4s3)OCO5)nc2c1`?
RORgamma inh: -2.7%; SW480 rerep: inconclusive; VP16 counter: -9.5%; ELG1 repair inh: inconclusive; MCF10A rerep: 18.4µM*

What do the screens show for `Cc1cccc(NC(=S)N(CCN(C)C)C(C)c2ccccn2)c1` (stereo unspecified)?
RORgamma inh: 11.2µM*; SW480 rerep: -3.2%; VP16 counter: -13.1%; ELG1 repair inh: -0.8%; MCF10A rerep: 3.6%

What do the screens show for `Cc1nc(N)nc(-c2ccccc2O)n1`?
RORgamma inh: inconclusive; SW480 rerep: -2.0%; VP16 counter: -0.3%; ELG1 repair inh: inconclusive; MCF10A rerep: 6.6%

Results for O=C1/C(=C\c2cccc(O)c2O)SC(=S)N1Cc1ccccc1 ?
RORgamma inh: -24.8%; SW480 rerep: 18.4µM*; VP16 counter: inconclusive; ELG1 repair inh: -5.3%; MCF10A rerep: inconclusive

What do the screens show for `OC(CNCCN1CCNCC1)Cc1ccccc1` (stereo unspecified)?
SW480 rerep: -2.3%; MCF10A rerep: 0.4%

Results for Cc1cccc(CN2CCCC(C(=O)c3ccc4c5c(cccc35)CC4)C2)n1 (stereo unspecified) ?
RORgamma inh: 3.98µM*; SW480 rerep: inconclusive; VP16 counter: 12.6µM*; ELG1 repair inh: -19.2%; MCF10A rerep: inconclusive

How did CCn1c(C(=O)N2CCC(C(=O)N3CCN(c4ccccn4)CC3)CC2)cc2sccc21 do in these assays?
RORgamma inh: inconclusive; SW480 rerep: -2.2%; VP16 counter: 11.1%; ELG1 repair inh: 13µM*; MCF10A rerep: 9.3%

How did O=C(NC(=S)NCc1ccccc1)c1cccc([N+](=O)[O-])c1 do in these assays?
RORgamma inh: 6.31µM*; SW480 rerep: -13.3%; VP16 counter: 5.62µM*; ELG1 repair inh: -4.1%; MCF10A rerep: 21.7%

Results for C=CCNC(=S)N/N=C(\C)c1cccc(NC(C)=O)c1 ?
RORgamma inh: 3.55µM*; SW480 rerep: -60.5%; VP16 counter: inconclusive; ELG1 repair inh: -2.0%; MCF10A rerep: -1.1%

How did CCCn1c(-c2ccc(F)cc2)nc2c(N3CCCN(Cc4ccccc4)CC3)nc(C)nc21 do in these assays?
RORgamma inh: 7.7%; VP16 counter: inconclusive

Results for Cc1ccc(C(=O)OCC(=O)NC(=O)NCc2ccccc2)cc1C ?
SW480 rerep: 4.3%; ELG1 repair inh: 22.6%; MCF10A rerep: 10.3µM*

How did Cc1cc(Br)ccc1NC(=O)c1sc2ncnc(N3CCN(c4ccccn4)CC3)c2c1C do in these assays?
RORgamma inh: 18.7%; SW480 rerep: 14.6µM*; VP16 counter: -5.3%; ELG1 repair inh: inconclusive; MCF10A rerep: 7.31µM*

Results for Cc1ccc2cc(/C=N/NC(=O)c3ccccc3O)c(Cl)nc2c1 ?
RORgamma inh: 2.82µM*; SW480 rerep: 1.0%; VP16 counter: inconclusive; ELG1 repair inh: inconclusive; MCF10A rerep: inconclusive

Results for COCCCNC(=O)c1ccc2c(=O)n(Cc3ccc(Cl)cc3)c(=S)[nH]c2c1 ?
RORgamma inh: 17.8µM*; SW480 rerep: inconclusive; VP16 counter: inconclusive; ELG1 repair inh: -2.5%; MCF10A rerep: 0.7%

Results for CCCC1S/C(=N/N=C/c2ccco2)NC1=O (stereo unspecified) ?
RORgamma inh: 1.58µM*; SW480 rerep: -13.9%; VP16 counter: 3.16µM*; ELG1 repair inh: 8.6%; MCF10A rerep: 5.0%

How did O=C(c1ccco1)N1CCN(CC(=O)N2CCCc3c2c(=O)oc2ccc(O)cc32)CC1 do in these assays?
RORgamma inh: 5.2%; SW480 rerep: -0.1%; VP16 counter: -12.0%; ELG1 repair inh: 11.1%; MCF10A rerep: -0.4%

Results for COc1cccc(NC(=O)/C=C/c2ccco2)c1 ?
RORgamma inh: 26.9%; SW480 rerep: -6.9%; VP16 counter: 8.3%; ELG1 repair inh: inconclusive; MCF10A rerep: 16.7%

How did Cc1c(C(=O)N2CCN(c3ccccn3)CC2)sc2ncnc(N3CCN(c4ccccc4)CC3)c12 do in these assays?
SW480 rerep: 0.7%; MCF10A rerep: 13.3%

What do the screens show for `CCOC(=O)N1CCC(N2CCCC(C(=O)c3ccc4cc(OC)ccc4c3)C2)CC1` (stereo unspecified)?
RORgamma inh: 31.1%; SW480 rerep: inconclusive; VP16 counter: -2.5%; ELG1 repair inh: 23.1µM*; MCF10A rerep: 0.0%
